# PubChem BioAssay (Tox21)
# Values without a mark were called inactive. Results filed as inconclusive are left out. Entries that show only a call come without a potency. Active and inactive are the calls of the source. Unless noted, the call rests on the fitted dose curve; in most records, active means well fitted curve in the direction sought with a large enough effect in the repeat runs; inconclusive means weak or mixed curves; inactive means no such curve, though single readings can be large; an effect the other way counts as inactive or inconclusive.
# Tests used:
# Aromatase (Homo sapiens) = Aromatase (Homo sapiens) (UniProt P11511); experiment: qHTS assay to identify aromatase inhibitors (AID 743083); further: series mostly up to about 70 µM; nearly all actives have a fitted effect of over 55% in size
# Sequence of Aromatase (Homo sapiens) (P11511 whole entry, looked up): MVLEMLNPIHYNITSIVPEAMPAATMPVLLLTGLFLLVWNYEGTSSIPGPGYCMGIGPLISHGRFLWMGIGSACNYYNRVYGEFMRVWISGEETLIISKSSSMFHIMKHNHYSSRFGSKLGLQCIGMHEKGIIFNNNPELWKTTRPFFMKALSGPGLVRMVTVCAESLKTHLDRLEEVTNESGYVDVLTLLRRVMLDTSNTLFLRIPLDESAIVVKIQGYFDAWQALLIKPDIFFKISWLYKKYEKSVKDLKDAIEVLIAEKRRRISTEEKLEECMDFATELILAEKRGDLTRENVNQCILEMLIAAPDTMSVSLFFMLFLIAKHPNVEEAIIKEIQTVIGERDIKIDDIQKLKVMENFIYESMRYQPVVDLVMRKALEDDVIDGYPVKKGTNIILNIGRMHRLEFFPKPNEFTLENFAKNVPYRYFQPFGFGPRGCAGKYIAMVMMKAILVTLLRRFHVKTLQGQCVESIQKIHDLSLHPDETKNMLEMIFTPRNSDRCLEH
# [1] = qHTS assay to identify small molecule agonists of H2AX (AID 1224845; active means well fitted activation curve with a large enough effect in the signal ratio in the repeat runs, not every such curve was filed as active; the % refers to the signal ratio; further: potency means the concentration at half of the fitted maximal effect)
# Outline: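 Wild-type CHO-K1 cells plated overnight, then exposed 3 hr at 37C to compounds at 15 concentrations (0.76% DMSO). Lysed, then HTRF anti-pH2AX(S139)-cryptate/anti-H2AX-d2 detection after 24 hr at room temperature; emissions 665 and 620 nm.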
# [2] = target: Acetylcholinesterase (Homo sapiens) (UniProt P22303); experiment: Acetylcholinesterase (AChE) small molecule antagonists: colormetric cell-based qHTS assay (AID 1347395; calls by dose curve; further: nearly all actives have a fitted effect of over 30% in size)
# Sequence of Acetylcholinesterase (Homo sapiens) (P22303 whole entry, looked up): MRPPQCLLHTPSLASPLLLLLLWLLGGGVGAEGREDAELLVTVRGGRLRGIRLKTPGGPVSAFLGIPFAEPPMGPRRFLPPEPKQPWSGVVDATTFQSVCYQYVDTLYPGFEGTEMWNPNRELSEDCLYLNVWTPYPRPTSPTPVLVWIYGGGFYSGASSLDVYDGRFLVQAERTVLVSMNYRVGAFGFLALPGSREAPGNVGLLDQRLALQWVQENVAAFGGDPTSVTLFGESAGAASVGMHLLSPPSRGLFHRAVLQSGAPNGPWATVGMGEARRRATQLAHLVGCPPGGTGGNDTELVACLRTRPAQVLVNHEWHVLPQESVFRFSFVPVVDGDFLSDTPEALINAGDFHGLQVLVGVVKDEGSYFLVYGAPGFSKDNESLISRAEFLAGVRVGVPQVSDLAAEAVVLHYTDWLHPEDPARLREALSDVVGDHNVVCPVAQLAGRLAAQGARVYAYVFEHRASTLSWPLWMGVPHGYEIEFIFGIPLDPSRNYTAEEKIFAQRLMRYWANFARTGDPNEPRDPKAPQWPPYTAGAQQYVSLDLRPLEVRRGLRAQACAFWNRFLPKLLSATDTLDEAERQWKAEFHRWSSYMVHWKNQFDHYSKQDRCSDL
# Outline: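 SH-SY5Y cells attached overnight, exposed to compound 30 min at 37 C, then given DTNB/acetylthiocholine; after 90 min at 37 C, colorimetric thiocholine read gives cellular AChE activity.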
# [3] = target: Acetylcholinesterase (Homo sapiens) (UniProt P22303); experiment: Acetylcholinesterase (AChE) small molecule antagonists: enzyme-based qHTS assay (AID 1347397; calls by dose curve; further: nearly all actives have a fitted effect of over 55% in size); settings: Potency: AChE enzyme activity inhibition; outcome: AChE enzyme activity inhibition
# Outline: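 Human recombinant acetylcholinesterase; substrate acetylthiocholine; thiocholine quantified with DTNB (colorimetric). Compound preincubation 30 min RT; reaction 10 min RT.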
# [4] = target: Acetylcholinesterase (Homo sapiens) (UniProt P22303); experiment: Acetylcholinesterase (AChE) small molecule antagonists: fluorescence cell-based qHTS assay (AID 1347398; calls by dose curve; further: nearly all actives have a fitted effect of over 50% in size); settings: Potency: AChE activity; outcome: AChE activity
# Outline: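 Thiocholine generated from acetylthiocholine by SH-SY5Y cell AChE is detected with Thiolite Green (Ex/Em 490/520 nm) after 40 min at room temperature, following 30 min compound pretreatment at 37 C.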
# [5] = target: Acetylcholinesterase (Homo sapiens) (UniProt P22303); experiment: Acetylcholinesterase (AChE) small molecule antagonists: enzyme-based qHTS assay with human liver microsomes (AID 1347399; calls by dose curve; further: nearly all actives have a fitted effect of over 60% in size); settings: Potency: qHTS inhibition; outcome: qHTS inhibition
# Outline: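 Recombinant human AChE (50 mU/mL in the enzyme mix) and human liver microsomes (0.25 mg/mL final) were preincubated with compound and NADPH (0.25 mg/mL final) for 30 min at 37 C. Acetylthiocholine/DTNB was then added; thiocholine was read colorimetrically after 10 min at room temperature.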
# [6] = qHTS assay to identify small molecule antagonists of the estrogen related receptor (ERR) signaling pathway (AID 1224819; further: nearly all actives have a fitted effect of over 50% in size; further: potency means the concentration at half of the fitted maximal effect)
# Outline: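 ERR reporter cells were plated at 2,000 cells/well and left 6 h at 37 C/5% CO2 before pin-tool transfer of compounds in DMSO. After 18 h at 37 C, One-Glo was added and luminescence was read 30 min later at room temperature.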
# [7] = qHTS assay to identify small molecule agonists of the estrogen related receptor (ERR) signaling pathway (AID 1224820)
# Outline: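 Cells: ERR line from NTP, 2,000/well. Pre-incubation 6 h, 37 C/5% CO2. Compound (DMSO) pin transfer, 18 h 37 C. One-Glo, 30 min RT, luminescence.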
# [8] = test system: estrogen-related receptor alpha (ERRalpha) with PGC-1alpha coactivator, human; experiment: qHTS assay to identify small molecule antagonists of the estrogen related receptor signaling pathway with the pleiotropic PPARgamma coactivator (PGC) (AID 1224821; calls by dose curve;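 further: series mostly up to about 46 µM; lower luminescence signal means antagonism of PGC/ERR signalling; nearly all actives have a fitted effect of over 50% in size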)
# Outline: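 Luminescent read-out (One-Glo, 30 min at room temperature) following 18 h treatment of PGC/ERR cells at 37 C with compounds delivered in DMSO. Cells had settled 6 h at 37 C/5% CO2 before dosing.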
# [9] = qHTS assay to identify small molecule agonists of the estrogen related receptor signaling pathway with the pleiotropic PPARgamma coactivator (PGC) (AID 1224823)
# Outline: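 Steps: plate PGC/ERR cells at 2,000 cells/well; incubate 6 h, 37 C/5% CO2; pin-transfer compounds (DMSO); incubate 18 h, 37 C; add One-Glo; 30 min RT; read luminescence.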
# [10] = qHTS assay to identify small molecule antagonists of the estrogen related receptor signaling pathway with the pleiotropic PPARgamma coactivator (PGC) cell viability counter screen (AID 1224822;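 further: potency means the concentration at half of the fitted maximal effect; viability read after 17.5 h compound exposure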)
# Outline: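 PGC/ERR cells were seeded at 2,000 cells/well, rested 6 h at 37 C/5% CO2, then given compounds in DMSO by pin tool and incubated 17.5 h at 37 C. Viability came from CellTiter-Fluor fluorescence after 30 min.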
smiles,measurement,setting,value
ClC(Cl)(Cl)c1ccc(C(Cl)(Cl)Cl)cc1,Potency,Aromatase (Homo sapiens),inactive
same,Potency,[1],112 µM (active)
same,Potency,[2],inactive
same,Potency,[3],inactive
same,Potency,[4],inactive
same,Potency,[5],inactive
CN1CCC[C@@H]1Cc1c[nH]c2ccc(Nc3ncccc3[N+](=O)[O-])cc12,Potency,[6],inactive
same,Potency,[7],inactive
same,Potency,[8],inactive
same,Potency,[9],inactive
C/C=C(/C)C(=O)O[C@H]1C(C)=C2[C@H]([C@@H]1OC(=O)CCCCCCC)[C@@](C)(OC(C)=O)C[C@H](OC(=O)CCC)[C@@]1(O)[C@H]2OC(=O)[C@@]1(C)O,Potency,[6],0.246 µM (active)
same,Potency,[7],inactive
same,Potency,[10],8.1 µM (active)
same,Potency,[9],inactive
